In all, about 310,000 compounds went through this assay and about 2,200 (0.71%) showed an effect of 50% or more. Effects have a minus sign here. The sample holds strong results, similar compounds and a random draw of the others, so the mix is not that of the screen.

The experiment deals with human ether-à-go-go-related gene (hERG) potassium channel (human, UniProt Q12809). In words: primary screen, population patch clamp on CHO cells stably expressing hERG; higher = less effect of the substance. As to the method: Briefly, Chinese hamster ovary (CHO) cells stably expressing the hERG channel were dislodged from tissue culture flasks and dispensed into PPC plates. […] During the recording, background leak currents were estimated by a 100 ms step to -80 mV from an initial holding potential of -70 mV and subtracted from the subsequent current measurement. The campaign was conducted in two phases using slight differences in recording protocol. In the first phase, the initial voltage pulse used a 100 ms step to -30 mV from a holding potential of -70 mV, a 2 s conditioning step to +25 mV, and a 2 s test step to -30 mV. During the second phase of the screen, the potential during the conditioning step was raised to +45 mV. In both phases of the campaign, a secondary voltage pulse was applied using the same parameters as the second phase initial pulse. The initial and secondary pulses were applied in the absence of compound, and upon application of 1 μM and 10 μM test concentrations. Small molecule effects on hERG current density were quantified by […].
Sequence of human ether-à-go-go-related gene (hERG) potassium channel (Q12809 whole entry, looked up): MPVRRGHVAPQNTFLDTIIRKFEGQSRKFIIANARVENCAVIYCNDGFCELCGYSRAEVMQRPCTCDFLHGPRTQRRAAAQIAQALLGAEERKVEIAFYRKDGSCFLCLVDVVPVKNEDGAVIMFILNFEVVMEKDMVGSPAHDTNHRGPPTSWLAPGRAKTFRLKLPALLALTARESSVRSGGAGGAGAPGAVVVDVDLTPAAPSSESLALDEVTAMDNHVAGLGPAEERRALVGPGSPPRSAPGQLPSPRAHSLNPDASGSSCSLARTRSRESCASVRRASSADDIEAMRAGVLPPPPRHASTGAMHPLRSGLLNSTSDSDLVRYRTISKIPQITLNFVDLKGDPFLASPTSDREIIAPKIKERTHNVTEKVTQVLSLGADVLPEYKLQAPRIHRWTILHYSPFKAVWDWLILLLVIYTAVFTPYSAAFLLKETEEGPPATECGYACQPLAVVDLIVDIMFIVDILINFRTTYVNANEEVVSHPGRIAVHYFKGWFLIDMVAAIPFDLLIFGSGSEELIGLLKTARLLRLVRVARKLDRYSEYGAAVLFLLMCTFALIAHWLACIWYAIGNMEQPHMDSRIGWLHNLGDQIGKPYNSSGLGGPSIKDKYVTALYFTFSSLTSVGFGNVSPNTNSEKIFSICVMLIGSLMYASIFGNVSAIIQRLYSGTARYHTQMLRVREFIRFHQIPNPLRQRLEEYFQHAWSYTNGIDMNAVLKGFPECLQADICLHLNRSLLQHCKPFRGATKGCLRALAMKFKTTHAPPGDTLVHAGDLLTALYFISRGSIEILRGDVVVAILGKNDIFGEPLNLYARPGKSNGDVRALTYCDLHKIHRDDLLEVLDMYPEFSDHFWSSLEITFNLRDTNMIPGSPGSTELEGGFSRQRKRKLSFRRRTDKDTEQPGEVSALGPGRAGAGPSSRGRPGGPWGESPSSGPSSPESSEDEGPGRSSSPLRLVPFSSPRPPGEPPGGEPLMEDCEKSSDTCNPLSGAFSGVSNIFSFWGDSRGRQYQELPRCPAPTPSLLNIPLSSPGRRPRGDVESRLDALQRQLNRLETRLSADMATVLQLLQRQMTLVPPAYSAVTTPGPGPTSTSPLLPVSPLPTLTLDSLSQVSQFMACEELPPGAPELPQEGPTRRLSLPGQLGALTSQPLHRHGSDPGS
For `CCn1c(SCc2nc(CC(=O)Nc3ccccc3OC)no2)nnc1-c1cccs1`, the “hERG current change (%, negative = inhibition) at 1uM” value is -19.1%.

On to `C#CCn1c(=NC(=O)c2ccccc2[N+](=O)[O-])sc2cc(S(C)(=O)=O)ccc21`, for which the “hERG current change (%, negative = inhibition) at 1uM” value was 13.3%.

As for `CCN1CCN(C(=O)/C(=C/c2cccs2)NC(=O)c2ccc(C)c(C)c2)CC1`, the “hERG current change (%, negative = inhibition) at 1uM” value is -83.5%.

As for `C#CCNC(=O)C1=C[C@H](c2ccc(Br)cc2)C[C@H](OCCCCO)O1`, the “hERG current change (%, negative = inhibition) at 1uM” value is recorded as 11.3%.

As for `COc1cc2c3nnc(-c4ccc(F)cc4)c-3cn(Cc3ccc(F)cc3)c2cc1OC`, the “hERG current change (%, negative = inhibition) at 1uM” value stood at -5.13%.

`Cc1cc2ccccc2c(=O)n1CC(=O)NCc1ccco1`: the “hERG current change (%, negative = inhibition) at 1uM” value turned out to be 18.5%.

As to `N#CC(C#N)=Cc1ccc(N2CCCC2)cc1`, the “hERG current change (%, negative = inhibition) at 1uM” value came to 5.75%.

With `CC1(c2ccccc2)CC(C)(C)N2C(=O)C3(C(C#N)=C(N)Oc4cc(O)ccc43)c3cccc1c32` (centres unmarked), the “hERG current change (%, negative = inhibition) at 1uM” value amounted to 6.18%.

For `COc1ccc(N2CCN(CC(O)COC(C)(C)C)CC2)cc1.O=C(O)C(=O)O` (centres unmarked), the “hERG current change (%, negative = inhibition) at 1uM” value turned out to be 12.5%.

On to `OCC1(CCc2ccccc2)CCCN(CCCC(F)(F)F)C1` (centres unmarked), for which the “hERG current change (%, negative = inhibition) at 1uM” value is on record as -13.2%.

On to `CCOC(=O)c1c(NC(=S)Nc2ccc(OCC)cc2)sc2c1CCN(C)C2`, for which the “hERG current change (%, negative = inhibition) at 1uM” value amounted to -11%.

On to `COc1ccc(C(=O)C2CCCN(Cc3ccc(F)cc3F)C2)cc1F` (centres unmarked), for which the “hERG current change (%, negative = inhibition) at 1uM” value was 3.8%.

On to `CCCCOc1c(Cl)cc(C(=O)N(C)CC(=O)Nc2ccc(N3CCOCC3)cc2)cc1OCC`, for which the “hERG current change (%, negative = inhibition) at 1uM” value turned out to be 9.76%.

As for `Cc1nc2ccccc2c(=O)n1NC(=O)/C=C/c1ccccc1`, the “hERG current change (%, negative = inhibition) at 1uM” value was -0.535%.

For the compound `CCOC(=O)c1cccc(N2C(=O)C3C(C2=O)C2C=CC3C23CC3)c1` (centres unmarked), the “hERG current change (%, negative = inhibition) at 1uM” value is listed as 8.16%.

In the case of `Cc1ccc(C(=O)NCC(=O)N2CCCCCCC2)cc1`, the “hERG current change (%, negative = inhibition) at 1uM” value is on record as 20.7%.

On to `COc1ccc(N2CCN(c3cc(C)nc4ccc(OC)cc34)CC2)cc1`, for which the “hERG current change (%, negative = inhibition) at 1uM” value is -31%.

`Cl.OC(COc1ccc(Cl)cc1)CN1C2=NCCCN2c2ccccc21` (centres unmarked): the “hERG current change (%, negative = inhibition) at 1uM” value is on record as -82%.

Consider `Cc1onc(-c2ccccc2Cl)c1C(=O)OCc1nnc(-c2ccccc2)o1`, for which the “hERG current change (%, negative = inhibition) at 1uM” value is reported as 3.84%.

On to `Clc1cccc(OCCN2CCOCC2)c1.O=C(O)C(=O)O`, for which the “hERG current change (%, negative = inhibition) at 1uM” value was 5.84%.

With `CN(CCNC(=O)C1CCC(=O)N(Cc2ccc(Cl)cc2)C1)CCc1ccccc1` (centres unmarked), the “hERG current change (%, negative = inhibition) at 1uM” value was -50.5%.

With `COc1nc(-c2ccccc2)ccc1-c1noc(COc2ccccc2)n1`, the “hERG current change (%, negative = inhibition) at 1uM” value was 17.7%.

Turning to `O=C(c1ccc(F)cc1)N1CCN(Cc2ccccc2)CC1`, the “hERG current change (%, negative = inhibition) at 1uM” value stood at 10.5%.

Take `CCC(=O)N1CCN(c2ccc(Cl)cc2NC(=O)c2ccc([N+](=O)[O-])o2)CC1`: the “hERG current change (%, negative = inhibition) at 1uM” value is reported as 0.198%.

On to `CCOc1ccc(S(=O)(=O)N(CC(=O)NCc2cccnc2)c2ccc(F)cc2)cc1`, for which the “hERG current change (%, negative = inhibition) at 1uM” value is listed as -67.2%.

For `CCOc1ccccc1NC(=O)CSc1nnc(Cc2cccn2C)n1-c1ccc(F)cc1`, the “hERG current change (%, negative = inhibition) at 1uM” value is reported as -8.2%.

As for `O=C(C1CCCCC1)N1CCN(c2ccnc3cc(Cl)ccc23)CC1`, the “hERG current change (%, negative = inhibition) at 1uM” value amounted to -27.1%.

For the compound `N#Cc1ccc(CN2CCN(C(=O)c3cccc(S(=O)(=O)N4CCCCCC4)c3)CC2)cc1`, the “hERG current change (%, negative = inhibition) at 1uM” value is given as -51.3%.

As for `CC(C)CNC(=O)C1CCN(c2ccc(S(=O)(=O)N3CCOCC3)cc2[N+](=O)[O-])CC1`, the “hERG current change (%, negative = inhibition) at 1uM” value amounted to -9.02%.

For the compound `Cl.O=C(c1ccco1)N(CCCN1CCOCC1)c1nc(-c2ccc(Cl)cc2)cs1`, the “hERG current change (%, negative = inhibition) at 1uM” value is reported as -5.41%.

`Cc1c(CN(C)C(=O)/C=C/c2ccc([N+](=O)[O-])cc2)cnn1C`: the “hERG current change (%, negative = inhibition) at 1uM” value is recorded as -65.5%.

Take `CC(=O)N1CCN(c2ccc([N+](=O)[O-])c(-n3nc(C)cc3C)c2)CC1`: the “hERG current change (%, negative = inhibition) at 1uM” value is listed as -9.97%.

As for `COc1ccc(Cl)cc1C(=O)NC(=S)Nc1ccccc1N1CCOCC1`, the “hERG current change (%, negative = inhibition) at 1uM” value turned out to be 9.75%.

In the case of `Cn1c(SCc2ccc3c(c2)OCO3)nnc1-c1ccccc1`, the “hERG current change (%, negative = inhibition) at 1uM” value turned out to be 10.4%.

For the compound `C=C(C)CNC(=O)c1ccc(OC2CCN(S(=O)(=O)N(C)C)CC2)cc1`, the “hERG current change (%, negative = inhibition) at 1uM” value was 13.2%.

Consider `CCOc1cc([N+](=O)[O-])cc(/C=C2/NC(=O)N(Cc3ccccc3F)C2=O)c1O`, for which the “hERG current change (%, negative = inhibition) at 1uM” value was 4.45%.

Take `CCCCCn1c(=NC(=O)c2ccco2)c(C(=O)OCC)cc2c(=O)n3ccccc3nc21`: the “hERG current change (%, negative = inhibition) at 1uM” value was -30.9%.

In the case of `CCOC(=O)C1(CCOc2ccccc2)CCN(C(=O)c2ccc(-n3cccn3)cc2)CC1`, the “hERG current change (%, negative = inhibition) at 1uM” value is reported as -85.6%.

In the case of `OCCC1CN(Cc2cccn2-c2nccs2)CCN1Cc1ccccc1` (centres unmarked), the “hERG current change (%, negative = inhibition) at 1uM” value is on record as -21.7%.

In the case of `Cl.O=C(CCN1CCN(c2ccccc2F)CC1)c1ccc(Br)cc1`, the “hERG current change (%, negative = inhibition) at 1uM” value is listed as -40%.

For `COc1ccccc1-c1noc(CSc2nc(C)cc(=O)[nH]2)n1`, the “hERG current change (%, negative = inhibition) at 1uM” value came to 19.4%.

The values above are taken from paper PMC4336329 (PLoS ONE, 2015).
